8 molecules from PubChem BioAssay (NCI) can be followed below.

Some test systems named below: DU-145 prostate; K-562 leukemia; MALME-3M melanoma; MDA-MB-231 breast; RXF 393 renal; SF-268 CNS; SF-295 CNS; SF-539 CNS; UACC-257 melanoma; M14 melanoma; HCT-15 colon; HT29 colon; SNB-75 CNS; SNB-19 CNS; U251 CNS; PC-3 prostate; SK-MEL-5 melanoma; UACC-62 melanoma; LOX IMVI melanoma; SK-MEL-28 melanoma.
Common to all, as to experiment: NCI-60 one-dose screen, 48 h (100 = growth as untreated, 0 = no growth, -100 = all killed)
Common to all, as to conditions: 10 µM unless noted

The panel holds about 83,000 compounds, 20% with a hit somewhere; the sample as a whole holds those more often.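 Method: cells in 96-well plates; compound added at one concentration; 48 h incubation; percent growth measured; values under 10 scored active.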 Values without a mark were called inactive. Calls of active or inactive are those of the source.

In the case of `O=S(=O)(Nc1ncccn1)c1ccc(Nc2ccc3nnc(-c4ccncc4)n3n2)cc1`, the growth in the assay on DU-145 prostate is 108%; in the assay with K-562 leukemia, 102%; in the assay on MALME-3M melanoma, 97.6%; with MDA-MB-231 breast, 92.2%; with RXF 393 renal, 118%; in the assay on SF-268 CNS it was 98.3%. Further, the growth is 100% in the assay with SF-295 CNS; 95.2% in the assay on SF-539 CNS; 103% with UACC-257 melanoma; 97.7% with M14 melanoma; 99.3% in the assay on HCT-15 colon; 116% in the assay with HT29 colon. Further, the growth was 86.9% with SNB-75 CNS; 99.7% with SNB-19 CNS; 102% in the assay with U251 CNS; 102% with PC-3 prostate; 100% in the assay with SK-MEL-5 melanoma; 99.1% in the assay on UACC-62 melanoma. Moreover, the results for the growth in the assay with LOX IMVI melanoma and with SK-MEL-28 melanoma were 95.1% and 99.1%, respectively.

Regarding `CCN1C(=O)C2(Nc3ccccc3S2)c2cc(C)ccc21` (stereo not given), the growth was 101% in the assay with DU-145 prostate; 108% in the assay on K-562 leukemia; 84.1% in the assay on MALME-3M melanoma; 105% in the assay with MDA-MB-231 breast; 93.7% in the assay on RXF 393 renal; 98.2% in the assay with SF-268 CNS. Also, the growth in the assay on SF-295 CNS was 101%; in the assay with SF-539 CNS, 94.4%; in the assay on UACC-257 melanoma it was 101%; in the assay on M14 melanoma it was 92.6%; in the assay with HCT-15 colon, 101%; in the assay on HT29 colon, 107%. Also, the growth is 76.2% with SNB-75 CNS; 107% in the assay with SNB-19 CNS; 97.5% in the assay with U251 CNS; 89% in the assay with PC-3 prostate; 95.1% with SK-MEL-5 melanoma; 102% in the assay on UACC-62 melanoma. The growth is 103% with LOX IMVI melanoma and 105% in the assay with SK-MEL-28 melanoma.

On to `O=C(Nc1ccccc1)Oc1cccc2cccnc12`, for which the growth with DU-145 prostate was 92.9%; with K-562 leukemia, 44.9%; with MALME-3M melanoma it was 108%; in the assay with MDA-MB-231 breast, 96.7%; in the assay on RXF 393 renal it was 116%; in the assay with SF-268 CNS it was 87.6%. The growth in the assay with SF-295 CNS is 83.9%; in the assay on SF-539 CNS, 95.5%; with UACC-257 melanoma, 75.6%; in the assay on M14 melanoma, 57.6%; in the assay on HCT-15 colon, 74.5%; in the assay on HT29 colon it was 28.5%. For the same molecule, the growth was 83% with SNB-75 CNS; 99.3% in the assay on SNB-19 CNS; 70.5% in the assay on U251 CNS; 70.1% in the assay with PC-3 prostate; 96.9% in the assay with SK-MEL-5 melanoma; 108% with UACC-62 melanoma. Besides, the growth with LOX IMVI melanoma was 61%; with SK-MEL-28 melanoma it was 97.6%.

As to `N#Cc1c(-c2cccc(F)c2)cc(-c2ccc(Br)s2)[nH]c1=O`, the growth was 90.1% in the assay on DU-145 prostate; 24.5% in the assay with K-562 leukemia; 67.2% in the assay with MALME-3M melanoma; 79.7% with MDA-MB-231 breast; 87.3% with RXF 393 renal; 83.1% in the assay on SF-268 CNS. The growth was 73.4% in the assay on SF-295 CNS; 83.6% in the assay with SF-539 CNS; 87.4% with UACC-257 melanoma; 39.8% with M14 melanoma; 27.2% in the assay with HCT-15 colon; 118% with HT29 colon. The growth with SNB-75 CNS was 61.2%; in the assay on SNB-19 CNS, 78.4%; in the assay with U251 CNS it was 56.2%; in the assay with PC-3 prostate, 78.2%; in the assay on SK-MEL-5 melanoma, 68.8%; in the assay with UACC-62 melanoma, 57.9%. Moreover, the growth in the assay on LOX IMVI melanoma was 61.7%; in the assay with SK-MEL-28 melanoma, 71.3%.

Turning to `O=C1/C(=C/c2ccccc2F)CNC/C1=C\c1ccccc1F`, the growth in the assay on DU-145 prostate was -11.6% (active); in the assay on K-562 leukemia, 5.7% (active); in the assay with MALME-3M melanoma, -9.46% (active); in the assay with MDA-MB-231 breast, -2.14% (active); with RXF 393 renal, -86.2% (active); in the assay on SF-268 CNS it was -11.4% (active). For the same molecule, the growth is -17.3% (active) in the assay with SF-295 CNS; -33% (active) in the assay on SF-539 CNS; -46.1% (active) in the assay on UACC-257 melanoma; -47.3% (active) with M14 melanoma; -0.826% (active) with HCT-15 colon; -35.4% (active) with HT29 colon. Besides, the growth is 32.5% in the assay on SNB-75 CNS; 3.94% (active) with SNB-19 CNS; -85.3% (active) in the assay with U251 CNS; 4.63% (active) in the assay on PC-3 prostate; -88.4% (active) with SK-MEL-5 melanoma; -58.3% (active) in the assay on UACC-62 melanoma. Further, the growth in the assay with LOX IMVI melanoma is -83.5% (active); in the assay with SK-MEL-28 melanoma it was -91.1% (active).

With `O=C1CCC(N2C(=O)c3cccc(NCCOCCOCCNC(=O)c4cc5c(o4)C(=O)c4ccccc4C5=O)c3C2=O)C(=O)N1` (stereo not given), the growth in the assay on DU-145 prostate was -97.8% (active); in the assay with K-562 leukemia it was 8.5% (active); with MALME-3M melanoma, -95.2% (active); in the assay on MDA-MB-231 breast, -2.36% (active); with RXF 393 renal it was -39.5% (active); with SF-268 CNS it was -12.2% (active). Moreover, the growth with SF-295 CNS is -93.9% (active); in the assay on SF-539 CNS it was -95.2% (active); in the assay on UACC-257 melanoma it was -82.5% (active); in the assay on M14 melanoma it was -66.4% (active); in the assay on HCT-15 colon, 55.1%; in the assay with HT29 colon it was -16.8% (active). Also, the growth with SNB-75 CNS was -98.2% (active); in the assay with SNB-19 CNS, -24.3% (active); with U251 CNS, -42% (active); in the assay on PC-3 prostate, 6.46% (active); with SK-MEL-5 melanoma it was -98.2% (active); in the assay on UACC-62 melanoma it was -81.8% (active). In addition, the results for the growth in the assay on LOX IMVI melanoma and in the assay on SK-MEL-28 melanoma were -74.1% (active) and -38.7% (active), respectively.

`O=C(N/N=C/c1ccc(OC(F)F)c(OC2CCCC2)c1)c1cnn2c1NC(c1ccccc1)C2` (stereo not given): the growth in the assay with DU-145 prostate was 85.7%; in the assay on K-562 leukemia it was 38.6%; in the assay on MALME-3M melanoma it was 108%; with MDA-MB-231 breast, 81.9%; in the assay with RXF 393 renal it was 76.9%; in the assay on SF-268 CNS, 64.2%. Moreover, the growth in the assay on SF-295 CNS is 80.3%; in the assay with SF-539 CNS it was 81%; with UACC-257 melanoma, 88.2%; with M14 melanoma, 82.9%; with HCT-15 colon it was 51.1%; in the assay on HT29 colon, 81.7%. Moreover, the growth was 57.6% with SNB-75 CNS; 79.9% in the assay with SNB-19 CNS; 82.1% with U251 CNS; 61.7% in the assay with PC-3 prostate; 70.9% in the assay with SK-MEL-5 melanoma; 71.2% with UACC-62 melanoma. Besides, the growth is 68.1% in the assay with LOX IMVI melanoma and 88.7% in the assay with SK-MEL-28 melanoma.

As to `COc1ccc(OC)c(/C=C2\Oc3cc(O)ccc3C2=O)c1`, the growth in the assay on DU-145 prostate is 77.5%; in the assay on K-562 leukemia, 93.2%; in the assay on MALME-3M melanoma, 76%; in the assay on MDA-MB-231 breast, 103%; in the assay with RXF 393 renal it was 80.5%; in the assay on SF-268 CNS, 87.3%. For the same molecule, the growth was 98.6% in the assay with SF-295 CNS; 95.4% in the assay with SF-539 CNS; 103% with UACC-257 melanoma; 73.2% in the assay with M14 melanoma; 75% with HCT-15 colon; 100% with HT29 colon. Further, the growth was 88.6% in the assay on SNB-75 CNS; 95.5% in the assay with SNB-19 CNS; 89.5% with U251 CNS; 95.5% in the assay with PC-3 prostate; 92.4% in the assay with SK-MEL-5 melanoma; 89% with UACC-62 melanoma. The growth in the assay on LOX IMVI melanoma is 88.6%; in the assay on SK-MEL-28 melanoma, 88.5%.
